Measurements reported in paper PMC7862700, “An all-to-all approach to the identification of sequence-specific readers for epigenetic DNA modifications on cytosine”.

Columns and labels:
Test in all cases: DAPPL (digital affinity profiling via proximity ligation, sequencing); 10 mM Tris-HCl pH 7.5, 50 mM NaCl, 1 mM DTT, 4% glycerol, room temperature, 30 min; GST-TFs on glutathione beads, 16-mer random dsDNA library, 0.1% formaldehyde crosslink after washing; high values mean tight binding
Conditions in all cases: protein: recombinant; tags: N-terminal GST; dsDNA, one strand shown
FLI1 = target: T1, FLI1 (Homo sapiens, UniProt Q01543 1-452)
T1 sequence: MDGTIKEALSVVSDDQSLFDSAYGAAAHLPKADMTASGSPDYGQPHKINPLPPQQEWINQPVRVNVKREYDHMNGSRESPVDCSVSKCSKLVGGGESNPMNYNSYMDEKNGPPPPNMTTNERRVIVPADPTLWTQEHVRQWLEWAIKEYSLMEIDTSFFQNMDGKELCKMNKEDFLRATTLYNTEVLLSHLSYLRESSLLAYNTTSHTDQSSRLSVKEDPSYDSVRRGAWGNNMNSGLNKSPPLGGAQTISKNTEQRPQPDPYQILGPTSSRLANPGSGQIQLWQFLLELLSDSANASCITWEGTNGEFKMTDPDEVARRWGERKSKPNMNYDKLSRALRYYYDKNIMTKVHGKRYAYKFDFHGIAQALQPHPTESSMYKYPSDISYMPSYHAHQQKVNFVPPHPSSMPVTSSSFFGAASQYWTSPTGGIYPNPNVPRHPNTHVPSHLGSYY
Method in brief: (§1)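 Pools were built from human transcription factors expressed in yeast as GST fusions, captured on glutathione beads and DNA-barcoded, along with a tag-only sample. Incubation with 200 nmole of a 16-mer random double-stranded DNA library lasted 30 min at room temperature in Tris/NaCl/DTT/glycerol buffer, and was followed by washing, 0.1% formaldehyde crosslinking, proximity ligation, PCR amplification and Illumina NextSeq500 sequencing. Binding signal is the quotient of each hexamer's read frequency for a factor and its frequency for the tag-only sample.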

ELK1 = target: T2, ELK1 (Homo sapiens, UniProt P19419 1-428)
T2 sequence: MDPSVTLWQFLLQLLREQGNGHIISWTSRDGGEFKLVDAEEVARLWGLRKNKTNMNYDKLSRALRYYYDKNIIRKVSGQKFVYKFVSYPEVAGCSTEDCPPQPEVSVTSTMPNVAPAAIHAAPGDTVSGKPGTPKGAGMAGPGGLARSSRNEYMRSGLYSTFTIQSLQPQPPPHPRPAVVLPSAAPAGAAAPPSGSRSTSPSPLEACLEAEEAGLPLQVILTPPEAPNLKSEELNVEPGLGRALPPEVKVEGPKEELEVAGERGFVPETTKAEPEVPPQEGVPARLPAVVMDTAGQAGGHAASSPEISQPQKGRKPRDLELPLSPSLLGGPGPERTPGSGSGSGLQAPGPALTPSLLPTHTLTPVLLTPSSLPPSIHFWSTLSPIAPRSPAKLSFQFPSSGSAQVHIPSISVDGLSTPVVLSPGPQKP
Method in brief: as §1

GABPA = target: T3, GABPA (Homo sapiens, UniProt Q06546 1-454)
T3 sequence: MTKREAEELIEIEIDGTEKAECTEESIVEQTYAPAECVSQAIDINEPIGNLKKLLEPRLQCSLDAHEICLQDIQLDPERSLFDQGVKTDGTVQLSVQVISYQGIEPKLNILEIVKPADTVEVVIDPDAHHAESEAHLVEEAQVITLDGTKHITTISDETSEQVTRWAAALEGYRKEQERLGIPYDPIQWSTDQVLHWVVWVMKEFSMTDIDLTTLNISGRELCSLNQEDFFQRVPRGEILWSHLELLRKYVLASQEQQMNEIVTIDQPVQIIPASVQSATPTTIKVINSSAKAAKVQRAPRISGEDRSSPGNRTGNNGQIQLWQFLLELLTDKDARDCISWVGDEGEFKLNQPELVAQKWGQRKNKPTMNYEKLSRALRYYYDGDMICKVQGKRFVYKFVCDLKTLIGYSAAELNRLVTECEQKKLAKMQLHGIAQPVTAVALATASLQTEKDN
Method in brief: as §1

ERG = target: T4, ERG (Homo sapiens, UniProt P11308 1-479)
T4 sequence: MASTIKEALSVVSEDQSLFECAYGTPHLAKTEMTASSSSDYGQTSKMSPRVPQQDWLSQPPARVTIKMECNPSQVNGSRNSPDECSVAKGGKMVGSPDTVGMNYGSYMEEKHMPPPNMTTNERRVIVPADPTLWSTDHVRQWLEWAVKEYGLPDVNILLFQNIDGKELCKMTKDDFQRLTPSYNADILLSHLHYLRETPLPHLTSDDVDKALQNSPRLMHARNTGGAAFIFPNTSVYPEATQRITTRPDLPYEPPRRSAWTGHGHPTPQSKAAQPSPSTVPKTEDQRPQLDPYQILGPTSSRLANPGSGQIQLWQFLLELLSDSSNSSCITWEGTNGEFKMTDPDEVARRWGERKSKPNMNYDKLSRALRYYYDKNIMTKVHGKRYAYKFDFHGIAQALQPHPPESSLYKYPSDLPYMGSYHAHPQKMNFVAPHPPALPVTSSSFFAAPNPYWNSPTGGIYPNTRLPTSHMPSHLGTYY
Method in brief: as §1

ELF1 = ELF1 (Homo sapiens, UniProt P32519 1-619)
ELF1, sequence (P32519 whole entry): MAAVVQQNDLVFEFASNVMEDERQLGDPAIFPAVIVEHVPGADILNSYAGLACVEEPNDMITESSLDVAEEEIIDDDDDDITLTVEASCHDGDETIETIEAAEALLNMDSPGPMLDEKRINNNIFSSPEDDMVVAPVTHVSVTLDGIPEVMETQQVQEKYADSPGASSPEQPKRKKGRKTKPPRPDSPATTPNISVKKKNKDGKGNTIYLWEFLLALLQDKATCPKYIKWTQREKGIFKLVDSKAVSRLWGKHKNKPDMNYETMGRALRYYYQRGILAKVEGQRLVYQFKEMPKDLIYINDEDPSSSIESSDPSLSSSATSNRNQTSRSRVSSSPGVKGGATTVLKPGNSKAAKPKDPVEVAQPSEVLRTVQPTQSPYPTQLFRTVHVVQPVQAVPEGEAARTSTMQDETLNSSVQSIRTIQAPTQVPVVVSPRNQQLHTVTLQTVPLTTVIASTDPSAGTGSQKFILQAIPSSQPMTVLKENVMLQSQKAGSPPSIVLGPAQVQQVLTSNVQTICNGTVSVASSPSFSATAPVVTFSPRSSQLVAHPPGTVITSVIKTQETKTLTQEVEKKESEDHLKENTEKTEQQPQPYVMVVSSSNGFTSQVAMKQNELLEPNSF
Method in brief: as §1

EHF = target: T5, EHF (Homo sapiens, UniProt Q9NZC4 1-300)
T5 sequence: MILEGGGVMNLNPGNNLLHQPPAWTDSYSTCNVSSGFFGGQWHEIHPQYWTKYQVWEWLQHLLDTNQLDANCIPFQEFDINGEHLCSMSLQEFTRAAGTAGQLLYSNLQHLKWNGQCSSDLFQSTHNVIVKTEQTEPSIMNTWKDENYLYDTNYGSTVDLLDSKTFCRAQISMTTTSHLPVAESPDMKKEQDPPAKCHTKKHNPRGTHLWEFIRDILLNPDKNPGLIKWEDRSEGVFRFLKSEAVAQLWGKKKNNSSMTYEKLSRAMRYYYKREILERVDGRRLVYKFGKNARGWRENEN
Method in brief: as §1

SPI1 = SPI1 (Homo sapiens, UniProt P17947 1-270)
Method in brief: as §1

SPIB = SPIB (Homo sapiens, UniProt Q01892 1-262)
SPIB, sequence (Q01892 whole entry): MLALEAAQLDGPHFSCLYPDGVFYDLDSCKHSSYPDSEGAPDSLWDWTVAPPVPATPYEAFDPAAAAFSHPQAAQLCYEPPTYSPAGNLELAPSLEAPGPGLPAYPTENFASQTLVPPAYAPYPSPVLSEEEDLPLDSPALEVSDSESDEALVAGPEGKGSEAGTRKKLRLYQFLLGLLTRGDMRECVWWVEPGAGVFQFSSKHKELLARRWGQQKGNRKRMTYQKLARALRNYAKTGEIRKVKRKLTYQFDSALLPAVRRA
Method in brief: as §1

ELK3 = target: T6, ELK3 (Homo sapiens, UniProt P41970 1-407)
T6 sequence: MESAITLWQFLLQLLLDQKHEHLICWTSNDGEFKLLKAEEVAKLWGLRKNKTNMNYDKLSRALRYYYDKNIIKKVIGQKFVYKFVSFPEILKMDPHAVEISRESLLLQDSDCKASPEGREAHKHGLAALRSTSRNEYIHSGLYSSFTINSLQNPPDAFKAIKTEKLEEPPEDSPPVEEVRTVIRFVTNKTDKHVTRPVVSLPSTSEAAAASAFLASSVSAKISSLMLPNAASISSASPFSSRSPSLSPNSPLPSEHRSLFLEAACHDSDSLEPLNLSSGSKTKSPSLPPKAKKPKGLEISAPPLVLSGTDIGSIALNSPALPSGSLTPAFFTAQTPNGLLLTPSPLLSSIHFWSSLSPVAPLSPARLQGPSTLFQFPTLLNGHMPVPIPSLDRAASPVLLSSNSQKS
Method in brief: as §1

| Sequence | binding signal (FLI1) | binding signal (ELK1) | binding signal (GABPA) | binding signal (ERG) | binding signal (ELF1) | binding signal (EHF) | binding signal (SPI1) | binding signal (SPIB) | binding signal (ELK3) |
| --- | --- | --- | --- | --- | --- | --- | --- | --- | --- |
| ATTGAT | 1.28 fold enrichment (6-mer frequency, TF over GST control) | 1.35 fold enrichment (6-mer frequency, TF over GST control) | 1.39 fold enrichment (6-mer frequency, TF over GST control) | 1.33 fold enrichment (6-mer frequency, TF over GST control) | 1.31 fold enrichment (6-mer frequency, TF over GST control) | 1.17 fold enrichment (6-mer frequency, TF over GST control) | 1.24 fold enrichment (6-mer frequency, TF over GST control) | 1.16 fold enrichment (6-mer frequency, TF over GST control) | 1.33 fold enrichment (6-mer frequency, TF over GST control) |
| CCCCTC | 1.48 fold enrichment (6-mer frequency, TF over GST control) | 1.29 fold enrichment (6-mer frequency, TF over GST control) | 1.45 fold enrichment (6-mer frequency, TF over GST control) | 1.28 fold enrichment (6-mer frequency, TF over GST control) | 1.43 fold enrichment (6-mer frequency, TF over GST control) | 1.31 fold enrichment (6-mer frequency, TF over GST control) | 1.39 fold enrichment (6-mer frequency, TF over GST control) | 1.55 fold enrichment (6-mer frequency, TF over GST control) | 1.37 fold enrichment (6-mer frequency, TF over GST control) |
| TTTCGA | 1.36 fold enrichment (6-mer frequency, TF over GST control) | 1.45 fold enrichment (6-mer frequency, TF over GST control) | 1.51 fold enrichment (6-mer frequency, TF over GST control) | 1.37 fold enrichment (6-mer frequency, TF over GST control) | 1.56 fold enrichment (6-mer frequency, TF over GST control) | 1.49 fold enrichment (6-mer frequency, TF over GST control) | 1.35 fold enrichment (6-mer frequency, TF over GST control) | 1.48 fold enrichment (6-mer frequency, TF over GST control) | 1.52 fold enrichment (6-mer frequency, TF over GST control) |
| TCACCA | 1.18 fold enrichment (6-mer frequency, TF over GST control) | 1.23 fold enrichment (6-mer frequency, TF over GST control) | 1.12 fold enrichment (6-mer frequency, TF over GST control) | 1.14 fold enrichment (6-mer frequency, TF over GST control) | 1.18 fold enrichment (6-mer frequency, TF over GST control) | 1.06 fold enrichment (6-mer frequency, TF over GST control) | 1.21 fold enrichment (6-mer frequency, TF over GST control) | 1.2 fold enrichment (6-mer frequency, TF over GST control) | 1.22 fold enrichment (6-mer frequency, TF over GST control) |
| CGACTC | 1.37 fold enrichment (6-mer frequency, TF over GST control) | 1.42 fold enrichment (6-mer frequency, TF over GST control) | 1.53 fold enrichment (6-mer frequency, TF over GST control) | 1.39 fold enrichment (6-mer frequency, TF over GST control) | 1.45 fold enrichment (6-mer frequency, TF over GST control) | 1.43 fold enrichment (6-mer frequency, TF over GST control) | 1.35 fold enrichment (6-mer frequency, TF over GST control) | 1.56 fold enrichment (6-mer frequency, TF over GST control) | 1.43 fold enrichment (6-mer frequency, TF over GST control) |
| TCGATT | 1.12 fold enrichment (6-mer frequency, TF over GST control) | 1.11 fold enrichment (6-mer frequency, TF over GST control) | 1.13 fold enrichment (6-mer frequency, TF over GST control) | 1.12 fold enrichment (6-mer frequency, TF over GST control) | 1.12 fold enrichment (6-mer frequency, TF over GST control) | 1.05 fold enrichment (6-mer frequency, TF over GST control) | 1.08 fold enrichment (6-mer frequency, TF over GST control) | 1.15 fold enrichment (6-mer frequency, TF over GST control) | 1.06 fold enrichment (6-mer frequency, TF over GST control) |
| AAACTC | 1.29 fold enrichment (6-mer frequency, TF over GST control) | 1.3 fold enrichment (6-mer frequency, TF over GST control) | 1.15 fold enrichment (6-mer frequency, TF over GST control) | 1.17 fold enrichment (6-mer frequency, TF over GST control) | 1.25 fold enrichment (6-mer frequency, TF over GST control) | 1.24 fold enrichment (6-mer frequency, TF over GST control) | 1.13 fold enrichment (6-mer frequency, TF over GST control) | 1.18 fold enrichment (6-mer frequency, TF over GST control) | 1.16 fold enrichment (6-mer frequency, TF over GST control) |
| ATTCTC | 1.35 fold enrichment (6-mer frequency, TF over GST control) | 1.27 fold enrichment (6-mer frequency, TF over GST control) | 1.32 fold enrichment (6-mer frequency, TF over GST control) | 1.25 fold enrichment (6-mer frequency, TF over GST control) | 1.24 fold enrichment (6-mer frequency, TF over GST control) | 1.27 fold enrichment (6-mer frequency, TF over GST control) | 1.27 fold enrichment (6-mer frequency, TF over GST control) | 1.32 fold enrichment (6-mer frequency, TF over GST control) | 1.42 fold enrichment (6-mer frequency, TF over GST control) |
